Sampled rows, rich in hits. Any-hit rate of the full collection: about 1.1%.
HSV replic up – HSV replication enhancement; AID 1956; HSV replication augmentation in cells, fold increase; maximum fold increase; 0.005% of 220,000 active; in the data active = maximum fold increase above about 1.5; inconclusive = no clear call, values can overlap the other calls; tested in PC3 cells
HMGR II inh – E. faecalis class II HMG-CoA reductase inhibition; purified E. faecalis HMGR, NADPH absorbance 340 nm kinetic; 0.41% of 190,000 active; inhibition, % at 10 µM;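 active = inhibition above a set limit, the median over all tested compounds plus 3 SD, cut at about 9.5% in these data; inconclusive = no clear call, values can overlap the other calls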;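 note: enzyme runs in reverse so mevalonate oxidation gives rising NADPH absorbance; 0% = complete reaction with DMSO and 100% = background rate lacking mevalonate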
Ins promoter up – MIN6 insulin promoter up-regulation; MIN6 insulin promoter-GFP reporter, high-content imaging; hits give high values; z-score at 5 µM; 0.3% of 190,000 active; AID 1625;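 active = z-score above 3 at 5 µM with at least 500 cells counted in the well; inconclusive = wells under 500 cells, flagged as cytotoxic or low count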
Insulin prom inh – TRM-6 insulin promoter activity inhibition; TRM-6 cells (human fetal islet line), insulin promoter-eGFP reporter, imaging; reporter expression induced with tamoxifen; inhibition, % at 2 µM; 0.9% of 130,000 active;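 active = inhibition above the mean plus 3 SD, with well images judged a real hit on visual review, cut at about 60% in these data, passing the limit was not always enough; inconclusive = inhibition over the cutoff but images rejected on review; inactive = inhibition not above the cutoff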
* hit, by the source's call; i = inactive; ? = inconclusive; nt = no result given.

SMILES	HSV replic up	HMGR II inh	Ins promoter up	Insulin prom inh
Cc1ccc2nc(-c3ccccc3O)c(Nc3ccc4c(c3)OCCO4)n2c1	i	4	0.35	67*
Cn1cnnc1Sc1ccc(C(=O)NCCC(c2ccccc2)c2ccccc2)cc1[N+](=O)[O-]	i	-3	0.31	-54
COC(=O)CCSCC(=O)N1N=C(c2ccc(OC)cc2)CC1c1cccc(OC)c1OC (centres undefined)	i	1	0.09	-180
O=C(Cc1ccc([N+](=O)[O-])cc1)N1N=C(C2CC2)CC1(O)C(F)(F)F (centres undefined)	i	-3	nt	nt
Cn1cnnc1Sc1ccc(C(=O)OCC(=O)NC2CC2)cc1[N+](=O)[O-]	i	15*	0.91	-43
O=C(CNC(=O)c1ccc(S(=O)(=O)N2CCCC2)cc1)N/N=C/c1ccc(Cl)cc1	i	16*	0.32	14
Cc1ccc(N=Nc2c(C)[nH][nH]c2=O)c(C)c1	i	3	0.01	73*
O=C(CCS(=O)(=O)c1ccccc1)Nc1nc(-c2ccc(F)cc2)cs1	i	nt	nt	nt
CC(C)(C)NC(=O)C(c1ccncc1)N(Cc1ccc(F)cc1)C(=O)c1ccc(-c2ccccc2)[nH]1 (centres undefined)	i	-3	-0.48	29
Cc1cc(C)nc(SCc2ccc(C(=O)O)o2)n1	i	-10	nt	nt
COc1cccc(/C=N/n2c(N)nc3ccccc32)c1OC	i	-2	1.3	20
CCN(CC(=O)NCCc1ccccc1)S(=O)(=O)c1ccc(Br)cc1	i	-4	-0.1	-4
C=CCc1cccc(/C=N/NC(=O)C(C)Nc2ccc(C)cc2)c1O (centres undefined)	i	-7	?	17
C=C(C)CSc1nc2ncccc2[nH]1	i	0	-0.44	71*
CCCn1c(SCC(=O)NC2CCCCC2)nnc1-c1ccncc1	i	5	3.1*	-25
CC1CCN(C(=O)CSc2nnc(Cc3cccn3C)n2-c2ccc(F)cc2)CC1	i	-9	-1.6	71*
CC(C)c1nnc(NC(=O)C2CCCCC2)s1	i	0	-0.45	nt
Cc1cc(C(F)(F)F)nc(SCc2ccc(C(=O)O)o2)n1	i	0	0.06	73*
CC(=O)Nc1ccc(S(=O)(=O)N(Cc2ccccc2)c2ccccc2F)cc1	i	0	0.03	nt
CCc1c(C)[nH]c2ccc(C)cc2c1=O	i	-4	0.1	77*
CCOc1ccc(-c2[nH]ncc2Oc2ccccc2OC)c(O)c1	i	2	0.33	nt
CCCCOC(=O)Nc1cc(C(=O)OC)ccc1C(=O)OC	i	-5	1.4	65*
COCCNC(=O)C1CCN(S(=O)(=O)c2c(C)noc2/C=C/c2cccs2)CC1	i	nt	0.94	nt
Cc1cccc(NC(=O)CN2CCSc3ccccc32)c1	i	13*	-0.09	33
Cc1cc(C)n2c(SCc3c(C)noc3C)nnc2n1	i	-4	0.27	80*
SMILES	HSV replic up	HMGR II inh	Ins promoter up	Insulin prom inh
O=Cc1sc(Nc2ccccc2)nc1Cl	?	-1	3.7*	-245
Cc1ccccc1NC(=O)COC(=O)c1cc(=O)c2ccccc2o1	i	-1	-0.24	64
Nn1c(SCC(=O)Nc2ccc3c(c2)OCO3)nncc1=O	i	9.7*	0.93	nt
Cc1cccc(N2CC(C(=O)OCc3ccc([N+](=O)[O-])cc3)CC2=O)c1 (centres undefined)	i	6	0.62	nt
CS(=O)(=O)N1CCC(C(=O)Nc2ccc(OCc3ccccc3)cc2)CC1	i	-6	0.01	71*
Cc1cc(C)n(-c2nc3ccccc3s2)n1	i	2	nt	-7
COc1ccccc1NC(=O)/C=C1\SCC(=O)N1C	i	0	4.7*	nt
O=C(CSCc1ccccc1)Nc1ccccc1C(=O)Nc1ccc(C(=O)O)cc1	i	nt	0.15	nt
CCC(=O)N(Cc1ccco1)c1nc(-c2ccc(OC)cc2)cs1	i	12*	nt	26
O=c1[nH]c(Cc2ccccc2)nc2c1oc1ccccc12	i	3	0.39	0
CC1CCCCN1C(=O)Cn1nnc(-c2cccnc2)n1 (centres undefined)	i	-1	1.1	-50
Cc1cc(C)nc(N2CCCC(C(=O)NCCc3ccc(F)cc3)C2)n1 (centres undefined)	i	-1	0.15	86*
Nc1ccc2nc(SCC(=O)N3CCOCC3)sc2c1	i	-5	1.2	80*
CCN(Cc1ccncc1)Cc1c(O)ccc2cc(Br)ccc12	i	15*	1	-13
COc1ccc2ccccc2c1CN1CCN(Cc2ccccc2)CC1	i	-1	-1.9	78*
O=C(Nc1nccs1)c1ccc(CSc2nnnn2-c2ccccc2)cc1	i	11*	-0.11	5
C(=Nc1ccc(Nc2ccccc2)cc1)c1ccc2ccccc2c1	i	0	0.57	64*
NCC12CC3CC(C1)CC(CN)(C3)C2	i	-1	3.1*	nt
O=C(/C=C\c1cccs1)c1c(O)ccc2ccc(=O)oc12	i	0	0.58	7
CCOc1ccc(-c2[nH]ncc2Oc2ccccc2OCC)c(O)c1	i	24*	-1.4	-108
COc1ccc(CCC(=O)N(C)CC(=O)Nc2ccc(N3CCOCC3)cc2)cc1	i	9.7*	0.42	30
O=C(c1cncc(Br)c1)N1CCc2ccccc2C1	i	-2	0.84	86*
O=[N+]([O-])c1ccc(N/N=C/c2ccc(O)c(O)c2O)c(S(=O)(=O)N2CCOCC2)c1	i	22*	-0.04	nt
Cc1ccc(-c2cc(N)n(-c3ccccc3)n2)cc1	i	3	5.3*	19
Cc1cccc(OCCSc2nc(N)cc(N)n2)c1	i	nt	0.78	nt
SMILES	HSV replic up	HMGR II inh	Ins promoter up	Insulin prom inh
CCN1C/C(=C/c2cccc([N+](=O)[O-])c2)C(=O)/C(=C/c2cccc([N+](=O)[O-])c2)C1	i	-6	0.13	100*
CCOC(=O)c1c(NC(=O)CCC(=O)N(CC)CC)sc2c1CC(C)(C)OC2	i	nt	0.61	nt
O=C1NC(Cc2c[nH]c3ccccc23)C(=O)N1Cc1ccc(CN2C(=O)NC(Cc3c[nH]c4ccccc34)C2=O)cc1 (centres undefined)	i	-1	0.4	-11
COc1cccc2c(=O)n(CC(=O)Nc3cccc(F)c3)ccc12	i	0	3.4*	nt
Cc1ccc(-n2c3nc(=O)[nH]c(=O)c-3cc3c(C)nn(-c4ccccc4)c32)c(C)c1	i	-1	0.16	-27
CCCSc1nc2c(cnn2-c2ccccc2)c(=O)[nH]1	i	0	1.2	0
COc1ccc(/C=N/NC(=O)CSc2ccccc2)cc1OC	i	1	-0.67	64*
CCN1C(=O)/C(=C/c2ccc(N3CCCC3)cc2)NC1=S	?	-5	16*	-252
Fc1ccc(C2CC(c3ccco3)=NN2c2ccccc2)cc1 (centres undefined)	i	5	3.5*	nt
O=C(N/N=C/C=C/c1ccco1)/C(=C/c1ccccc1)NC(=O)c1ccccc1	i	-6	-0.13	4
O=c1[nH]c(/C=C/c2ccccc2OC(F)F)nc2c1cnn2-c1ccccc1	i	5	3.2*	-38
COc1ccc2nc(SCC(=O)Nc3ccc(S(=O)(=O)N4CCCC4)cc3)c(C#N)cc2c1	i	-5	3.5*	-91

Compound activity as filed in PubChem.
